Screening data as filed in PubChem BioAssay.
STAT1 blocker: STAT1 signaling inhibitors, primary screen, cell-based, HTS, luciferase reporter; NIH 3T3 STAT1-luciferase reporter, IFN-gamma, luminescence; inhibition, % at 5.5 µM; actives 0.35% (n = 200,000); AID 920, 2007;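 active = inhibition above a set limit, the mean inhibition across all tested compounds plus 3 SD, cut at about 34% in these data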
PPC-1+TRAIL kill: compounds killing PPC-1 cancer cells with TRAIL present, primary screen, TRAIL potentiator project, ATPLite luminescence, uHTS; PPC-1 cells + TRAIL, ATPLite viability luminescence; cell killing (% activity), % at 4 µM or 5 µM; actives 0.41% (n = 220,000);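 active = cell killing above 50% in the first pass at 4 µM, then a duplicate retest at 5 µM averaging 50% or more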
STAT3 blocker: IL-6 driven STAT3 reporter inhibitors, primary screen, U3A cells, luciferase, luminescence, MLSCN library; AID 862, 2007; IL-6 STAT3-luciferase reporter; host cell line lacks STAT1; inhibition, % at 5.5 µM; actives 0.89% (n = 190,000);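 active = inhibition above the mean inhibition across all screened compounds plus 3 SD, cut at about 44% in these data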
HSP90 inh: HSP90 inhibitors, primary screen, cell lysate, luminescence; Heat shock protein HSP 90 (rabbit reticulocyte lysate; luciferase refolding); Rabbit reticulocyte lysate, luciferase refolding luminescence, 3 h; inhibition, % at 5.6 µM; actives 0.91% (n = 290,000);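 active = inhibition above the screen-wide mean plus 3 SD, computed separately per campaign, cut at about 16% in these data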;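 note: inhibitors lower the luminescence because luciferase stays unfolded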
HSF1 inhib: HSF1 inhibitors in luciferase reporter cells, primary screen, cell-based, NIH3T3, luminescence; activity change, negative = inhibition, % at 7.5 µM (by protocol); AID 2098, 2009; actives 0.77% (n = 300,000); NIH3T3-HGL HSE-luciferase, MG132-induced, luminescence 8 h; active compounds read low;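 active = more than half of replicate wells show activity change below -50%, luminescence cut by over half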;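 note: luciferase reports HSF-1 transcriptional activity via heat shock element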
TRAIL sens C8: viability loss with TRAIL in NB7+C8 cells, primary screen, TRAIL sensitizer project, cell-based, ATPlite luminescence. actives 1% (n = 360,000). inhibition (viability loss, TRAIL sensitization), % at 10 µM;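 active = compounds causing at least 50% loss of cell viability in the single-dose screen, relative to plate controls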
A number is an active result; - = inactive; . = no result given. Shown are actives, neighbours in structure and some others; about 2.4% of the full set was active somewhere.

SMILES	STAT1 blocker	PPC-1+TRAIL kill	STAT3 blocker	HSP90 inh	HSF1 inhib	TRAIL sens C8
CC(=O)Nc1ccc(C23CC4CC(CC(C4)C2)C3)cc1	.	.	.	-	-	-
CC(C)(C)c1ccc(CC(=O)N2CCC2(C)C(=O)Nc2cccc3c2CCCC3)cc1 (centres undefined)	.	.	.	.	.	-
Cc1ccc(C(=O)Nc2ccc(N3CCOCC3)cc2)cc1S(=O)(=O)N1CCCCC1	.	.	.	.	.	-
COc1cccc2c1OCC(C(=O)O)C2 (centres undefined)	-	-	-	-	-	-
Cc1ccc(-c2nc3ccc(Br)cn3c2Cc2cccc(F)c2)cc1	.	.	.	.	.	-
OCCN1CCN(c2nccn3ccnc23)CC1	.	.	.	.	.	-
CC(=O)NC(c1ccc(C)cc1)c1cc(Cl)c2cccnc2c1O (centres undefined)	.	.	.	-	-83.2	-
COc1cccc(N2C(N)=NC(N)=NC2(C)C)c1	-	-	-	-	-	85
O=C(Nc1ccc(O)cc1)c1ccc(NC(=O)c2cccs2)cc1	.	.	.	-	-	66
CC1(c2nnnn2-c2ccc3c(c2)OCCO3)CCC(=O)N1Cc1cccnc1 (centres undefined)	.	.	.	.	.	-
CCN(CC)c1ccc(/C=N/NC(=O)c2ccc3c(c2)OCCO3)cc1	.	.	.	-	-52.5	-
CC(C)[C@H](NC(=O)OC(C)(C)C)C(=O)NCC1CCC(C(=O)N[C@@H](Cc2ccccc2)C(=O)O)CC1 (some centres undefined)	.	.	.	-	-59	-
COC(=O)C[C@@H]1CC[C@H](NS(=O)(=O)c2ccccc2F)[C@@H](CO)O1	.	.	.	.	.	-
CCOc1ccc(-c2ccc(SCc3ccccn3)nn2)cc1	-	-	-	-	-	-
Nc1nc(NC(=O)C(Cl)(Cl)Cl)nn1-c1ccccc1	-	-	-	-	-77	-
CC1CCCCC1NC(=O)CSc1nnc(-c2ccco2)n1N (centres undefined)	.	.	.	.	.	-
Cc1cc(C)c2c(=O)n3c(nc2c1)C(Cc1ccccc1)NC(=O)c1cc2ccccc2cc1-3 (centres undefined)	.	.	.	.	.	-
CCc1nc2ccc(C(=O)NCCOc3ccc(OC)cc3)cn2c1N(C)Cc1cccs1	.	.	.	.	.	-
CC(C)(C)OC(=O)NCCCC[C@H](NC(=O)c1[nH]cnc1C(=O)Nc1ccccc1)C(=O)OC(C)(C)C	.	-	.	.	-	58.8
Nc1c(Cl)cnn(-c2ccccc2)c1=O	.	.	.	.	-	-
COc1cc(NC(=O)c2cc3ccccc3cc2OC)ccc1NC(=O)c1cccs1	.	.	.	-	-58	-
COc1ccc(Nc2ncnc3c2cnn3Cc2ccccc2)cc1	-	-	-	-	-	-
COc1ccc(-c2nnc(SCC(=O)c3[nH]c(C)c(C(C)=O)c3C)o2)cc1	-	-	-	-	.	48.4
Nc1ccc(C(=O)NN2C(=O)[C@H](Cl)C2c2ccc(Cl)cc2)cc1 (some centres undefined)	.	.	.	.	.	95
CN1C(=O)N(CC(=O)N2CCN(S(=O)(=O)c3ccc4c(c3)CCC4)CC2)C(=O)C12CCCCC2	.	.	.	.	.	-
SMILES	STAT1 blocker	PPC-1+TRAIL kill	STAT3 blocker	HSP90 inh	HSF1 inhib	TRAIL sens C8
O=C(ONC1=NCCCCC1)c1ccc(Cl)cc1	-	-	-	-	-	83
O=c1c2ccccc2oc2cc(C#CC3(O)CCCCC3)ccc12	.	.	.	.	-81	79
N/C(=N\OC(=O)c1cccc2ccccc12)c1ccccn1	.	-	.	-	-	55.7
CC(C)OC(=O)Cn1c(=O)oc2ccccc21	-	-	-	-	-51.7	-
CCCCCC(=O)N1C[C@H](O)[C@@H](n2cc(-c3ccc(F)cc3)nn2)C[C@@H]1c1ccc(OC)cc1	.	.	.	.	.	-
CC(C)c1ccc(-c2cc(C(=O)NN3CCN(C)CC3)c3ccccc3n2)cc1	-	66	-	-	-	77
Cc1cc(C)nc(NNC2=CC(=[N+]3CCCCC3)CC(C)(C)C2)n1	-	-	-	-	-71	-
CC1(C)C(/C=C/C=C/C=C/C=C2\N(CCCCS(=O)(=O)O)c3ccc4ccccc4c3C2(C)C)=[N+](CCCCS(=O)(=O)[O-])c2ccc3ccccc3c21	.	.	.	.	.	-
Cc1ccc(NC(=O)c2cc3ccccc3o2)nc1	.	.	.	.	-	59
O=C1NC(c2ccc3ccccc3c2)Nc2ccccc21 (centres undefined)	.	.	.	.	.	-
